# Source: the supplement of paper PMC6555819
# System: VDR:RXRa (NR concentration 270 nM, RXRa partner concentration 90 nM)
# Experiment: PBM binding z-score (relative to random genomic background probes); higher = stronger binding; sequences stand for … in GC…GCGATTGACAGCGTAGAATGAAGG
# Experimental: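 Protein-binding microarray (Agilent 4x180K custom design, double-stranded 60-nt probes: 5' GC cap, 34-nt variable region, 24-nt constant primer region; full probe sequence given). Purified or IVT nuclear receptor:RXRα heterodimers (3:1 NR:RXRα, mostly 270:90 nM) or homodimers were incubated for 1 h in PBS with 2% milk and no ligand, then detected with Alexa488 antibodies. Fluorescence from o1-orientation probes (~5 replicates averaged) was converted to z-scores against 500 random hg19 background probes. Variable regions are seed direct-repeat (DR0–DR5) sites, all their single-nucleotide variants and half-site ablations.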
row,Sequence,PBM binding z-score
1,CCTTACGGGTCACGAGGCTATAGCACGACGAGCG,3.93
2,CGAACTAGGTCGTTGACAGGACAGTGAATAGTAA,0.71
3,AATACAGGGTCACTAGGCCTGAGTAGGTACGAAT,3.84
4,TGTTGTAGATCAACAGGAGGTTAAGAAAGATCGA,0.37
5,TCATATAGGTAATACAGGTGAAAATCGGCATCTA,1.32
6,ATCTCTAGGTAATCAAGTTCAGTGAATGCCGAAC,4.21
7,TCTTGTATATCAAGCAGGTTAAGAAAGCCTGAGT,0.659
8,TCTTGTCGATCAACAGGAGGTTAAGAAAGATCGA,0.427
9,ATTCAAAGTTCAGGACGAGGTAACGTAAAGCACG,3.14
10,CCTACGGGGCCATCAGGTCATTGATATCAACGTT,3.06
11,CCGACTGGGGCAAGATTACCATAACGCACAGCCA,-0.621
12,TCTAGGTGGTCACGGAGGTCACACACGACGGGTA,6.02
13,TAGCCTAGGTCAGATCGGGCCAGTATCCGCTATA,0.43
14,CCTATTAGTTGACCATAAGGGCAACAGAAGCTCG,0.519
15,CCTAGCAGGCCAGGCTCACTCAAGCATTTCGCTT,-0.772
16,GCGACTGGGGCATCAGCAGGTTACCATCACTTAA,-0.265
17,ATCTCTAGGCAACAAGTTCAGTGAAAGAGAGGAC,1.82
18,CGAACTAGGTCATTGACAGGCCAGTGAATAGTAA,1.88
19,CCTGCTAGATCATGGTCAGCTAATCTACAGTATG,-0.447
20,CCTACTGGGCCAAAGGTCATTGAATCCAATGCTC,4.86

row,Sequence,PBM binding z-score
1,ACTCGGAGGACAAAGGTCAGAGCTACGCCAGTGA,3.36
2,CCTGCTAGGTCATGGTCAGCAAATCTACAGTATG,1.48
3,GCTTGTAGATCAAGGTTAAGGAAGACTAAGCTAA,0.00298
4,ATCTCTAGGTAAAAGTTCAGTAAATCCCGAGGAT,1.19
5,TCTAGTAGTTGATTAGGGCAACCGAAACAGCGGA,0.217
6,TCATATAGGTAAAGGTGAGAGTCGAACGATATGA,0.633
7,TCGAGTAGGTTAGGAGCATTCAGAATGGCGTCGA,-0.474
8,GCATAGAGGTAATACAAGGTGAAAGTCCGATTGT,0.566
9,CCGAGTAGGTTATGGGGCATTCATGCAACGGTGA,0.118
10,AGAACGAGGGCACGCTGAGTTGACAGCAGAGTAG,2.32
11,GATACAGGGTCAGCTAGAGGCCAGAGAATGGAAA,3.42
12,TCTTGTAGATCAGCAGGTTAAAAAAGCTGGCCAA,0.495
13,GGAACGAGGGCAATGTTGATAGCATCTGTCGACG,0.402
14,CCTAGCAGGCCAATCTGCGTCACTCAAGGCTTGA,-0.714
15,TTACCAAAGTGAAGGTCGTTGATCCCTCTGTAGA,0.954
16,AGAATGAGGTTATACGTAGATAAGGGAAGAAAGT,1.47
17,CACACTAGGTCACGAAAGGTCAAAGTCGAATGAC,7.02
18,TGTTGTAGATCAGCAGGTTAAGAAAGCTGGCCAA,-0.372
19,CCAACTAGGTCAAGGTCAAAGTCGGTTTGTGCCA,5.14
20,TCTTGTAGATCAAGAAGGTTAAGAAAGCCTGAGT,1.16
